# In PubChem BioAssay AID2314 (National Center for Advancing Translational Sciences (NCATS), 2010):
# Hit rate of the full screen: of about 300,000 compounds, about 37,000 (12%) were called active. No stated cut-off is given here; in the data, active means max response mostly above about 13% (no sharp cut-off); inactive means mostly below about 14%. The entries come from a sample that favours actives as a whole.
# Test: Cycloheximide Counterscreen for Small Molecule Inhibitors of Shiga Toxin; further: read at 38.3 µM for the half of the compounds with a filed dose; 0% is about no effect
# Conditions: cell reporter, cycloheximide protein synthesis inhibition counterscreen; active compounds read high
row,SMILES,max response
1,Cc1ccc(C(=O)Nc2sc(Cc3ccc4c(c3)OCO4)c(C)c2C(N)=O)cc1,-4.2% (inactive)
2,O=C(OCc1ccccc1F)c1ccc2c(c1)OCCO2,33% (active)
3,O=C(COc1ccc(Cl)cc1)Nc1ccccc1CO,19.6% (active)
4,O=C(CSc1nnc2ccc(-c3ccncc3)nn12)N1CCCCC1,-4.64% (inactive)
5,O=C(NC(=S)Nc1ccc(S(=O)(=O)Nc2ncccn2)cc1)c1cccc(Br)c1,5.33% (inactive)
6,COC(=O)c1cccc(N2C(=O)C3C4C=CC(CC4)C3C2=O)c1 (stereo unspecified),-3.45% (inactive)
7,O=C(CN1CCN(c2ccccn2)CC1)NC1CCCCC1,9.34% (inactive)
8,CC(=O)Nc1ccc(S(=O)(=O)Nc2nccc(/C=C/c3ccccc3F)n2)cc1,-1.75% (inactive)
9,Nc1c(NCCc2ccccc2)c2ccccc2oc1=O,23.7% (active)
10,CCOc1ccc(Nc2nc(Cc3nnc(SCC(=O)c4ccc(C)cc4)o3)cs2)cc1,-3.13% (inactive)
11,CC(=O)c1cc(-c2ccccc2)n(CC(=O)NC2CCCCC2)c1C,-3.63% (inactive)
12,CC(=O)c1ccc(OCC(O)CN2CCN(S(=O)(=O)c3cccc(Br)c3)CC2)cc1 (stereo unspecified),-0.615% (inactive)
13,CC(C)(C)NC(=O)CSC(=Nc1ccccc1F)NC#N,27.7% (active)
14,CCOC(=O)c1ccc(NC(=O)c2nc[nH]c2C(=O)N[C@@H](CCCCNC(=O)OC(C)(C)C)C(=O)OC(C)(C)C)cc1,-6.86% (inactive)
15,COc1ccc(N2CCN(C(=O)CSc3nnc4ncccn34)CC2)cc1,-1.32% (inactive)
16,COC(=O)c1ccccc1Sc1c(/C=N/OCc2ccc(Cl)cc2)c(C(F)(F)F)nn1C,3.42% (inactive)
17,CC(C)CCNC(=O)C(C)N(C(=O)Cn1nnc(-c2ccc(F)cc2)n1)C1CCCC1 (stereo unspecified),-1.9% (inactive)
18,CCS(=O)(=O)c1ccc(O)c(NC(=O)COc2ccc(Cl)cc2)c1,-2.47% (inactive)
19,CCOc1ccc(C(=O)Nc2ccc(S(=O)(=O)Nc3cc(C)on3)cc2)cc1,-5.61% (inactive)
20,CC(=O)N1CCCc2cc(S(=O)(=O)N3CCCC(C(=O)NCc4ccc(Cl)cc4)C3)ccc21 (stereo unspecified),-1.26% (inactive)
21,O=c1c(-c2ccc(Cl)cc2)[n+]([O-])c2ccccc2n1OCc1nc2ccccc2[nH]1,24.8% (active)
22,Cn1c(/C(C#N)=C2/CCCCCN2)nc2ccccc21,9.03% (inactive)
23,Cn1cccc1C(=O)NC(=O)COC(=O)Cc1coc2ccc3ccccc3c12,4.33% (inactive)
24,Cc1ccc(-c2csc(NNC(=O)c3ccccc3)n2)cc1,-2.93% (inactive)

row,SMILES,max response
1,Cc1cccc(OCCNC(=S)NC(=O)c2cccnc2)c1,-2.88% (inactive)
2,COc1ccc(CCNC(=O)c2cc(-c3ccc4c(c3)OCO4)on2)cc1OC,-2.19% (inactive)
3,CNC(=O)c1csc(Cc2c(Cl)sc3ccc(Cl)cc23)n1,-2.08% (inactive)
4,COc1ccccc1CNS(=O)(=O)c1c(C)[nH]c(C)c1C(=O)N1CCCCC1,11% (inactive)
5,CCOC(=O)c1cnc(SCC(=O)Nc2cccc(OC)c2)nc1N,-6% (inactive)
6,C=CCNC(=O)c1ccc2c3n(nc2c1)-c1ccc(C)cc1CO3,34.5% (active)
7,Cc1ccc(CC(=O)Nc2ccc(OC(F)F)c(Cl)c2)cc1C,-1.56% (inactive)
8,CN(C)c1cccc(C(=O)N2CCC(n3nccc3NC(=O)C3CCOC3)CC2)c1 (stereo unspecified),5.41% (inactive)
9,O=C1C[C@@H](c2ccc3ccccc3c2)N1S(=O)(=O)c1ccccc1[N+](=O)[O-],-1.77% (inactive)
10,O=C(Nc1nc2ccc([N+](=O)[O-])cc2s1)c1ccc(S(=O)(=O)N2CCCc3ccccc32)cc1,-2.29% (inactive)
11,COc1ccc(C(=O)Nc2ncc3c(n2)-c2ccccc2CC3)cc1,1.82% (inactive)
12,COc1ccc(C(=O)Nc2ccc(NC(=O)C(C)C)nc2)cc1,2.34% (inactive)
13,CCN(CC(=O)Nc1ccc(Cl)c(S(=O)(=O)N(C)C)c1)Cc1nc2ccccc2c(=O)[nH]1,-3.17% (inactive)
14,C=CCn1c(SCc2ccccc2)nc2c1c(=O)[nH]c(=O)n2C,-1.99% (inactive)
15,COc1ccc(OC)c(Nc2nc3ccccc3n3cnnc23)c1,-2.88% (inactive)
16,Cc1ccc(-c2nn(C(C)(C)C)c3ncnc(N)c23)cc1,-0.92% (inactive)
17,CCN1CCCC1CNC(=O)c1cc2cc(OC)c(OC)cc2[nH]1 (stereo unspecified),-3.29% (inactive)
18,Cc1cc2oc(C(=O)Nc3c(C)n(C)n(-c4ccccc4)c3=O)c(C)c2cc1Cl,-5.74% (inactive)
19,COC(=O)c1ccc(CSc2ccccc2C)o1,-1.75% (inactive)
20,COc1ccc(N(C(=O)c2snc(C(N)=O)c2N)C(C(=O)NC2CCCC2)c2ccc(C)o2)c(OC)c1 (stereo unspecified),-6.04% (inactive)
21,CCO[C@@H]1OC(C(=O)NC2CC2)=C[C@H](C)[C@H]1CCCO,-1.17% (inactive)
22,CCn1c(O)c(N=NC(=O)c2cccc(S(=O)(=O)N3CCCCC3)c2)c2ccccc21,-2.88% (inactive)
23,CCOC(=O)C1=C(C)Nc2nc3ccccc3n2C1c1cccs1 (stereo unspecified),-3.92% (inactive)
24,NC(=O)c1ccsc1NC(=O)c1ccco1,12.2% (inactive)

row,SMILES,max response
1,COc1cccc(OCC(=O)Nc2ccccc2C(N)=O)c1,34.1% (active)
2,CCOc1ccc(C(O)Cc2nc3ccccc3n2C)cc1 (stereo unspecified),22.1% (active)
3,COc1cc(C(=O)NC2CCN(Cc3ccccc3)CC2)cc(Cl)c1OC(C)C,-3.58% (inactive)
4,O=C(O)c1ccccc1CSc1nc2ccccc2s1,34% (active)
5,CC(=O)Nc1ccc(S(=O)(=O)N(C)CC(=O)NCCC2=CCCCC2)cc1,8.71% (inactive)
6,COc1ccc(CC(NC(C)=O)C(=O)NC2CCN(C(=O)c3ccc(Cl)cc3)CC2)cc1 (stereo unspecified),-8.8% (inactive)
7,COC(=O)c1cccc(C(=O)N2CCC(CCC(=O)NCc3ccc(F)cc3)CC2)c1,-0.695% (inactive)
8,COc1ccc(/C=N/N=C/c2c[nH]c(=O)c(C#N)c2Nc2ccccc2)cc1,-2.7% (inactive)
9,CCOC(=O)c1cc(OC(=O)c2ccccc2Cl)n(-c2ccccc2)n1,28.5% (inactive)
10,CCCCN1C(=O)C(C)=C(C)C1OCCc1ccc(OC)c(OC)c1 (stereo unspecified),-1.75% (inactive)
11,O=S(=O)(Nc1ccccc1Cl)c1cccc2nsnc12,1.19% (inactive)
12,CC1CN(S(=O)(=O)c2cccc(C(F)(F)F)c2)CN1C(=O)N1CCOCC1 (stereo unspecified),-5.77% (inactive)
13,CC1CCN(CCCNC(=O)CN2C(=O)CSc3ccc(S(=O)(=O)N4CCCCC4)cc32)CC1,-0.237% (inactive)
14,N/C(=N\OC(=O)N1c2ccccc2Sc2ccccc21)c1ccc(Br)cc1,-1.54% (inactive)
15,O=C(NCc1ccc(F)cc1)C1CCN(C(=O)Nc2ccc(F)cc2)CC1,-0.971% (inactive)
16,c1ccc2sc(N3CCNCC3)nc2c1,11.7% (inactive)
17,O=C(c1ccco1)N1CCN(C(=O)c2ccc(COc3ccc(F)cc3)o2)CC1,-1.31% (inactive)
18,Cc1ccc(Nc2nnc(SCC(=O)c3cc4ccccc4o3)s2)cc1C,10.2% (inactive)
19,Cc1cccc([C@@H]2[C@@H]3C(=O)N(C)C(=O)[C@@H]3[C@@H]3C(=O)Nc4ccccc4C(=O)N23)c1,1.14% (inactive)
20,COc1ccc(-c2[nH]ncc2CN(C)Cc2cc(C)[nH]n2)c(F)c1,7.91% (inactive)
21,Cc1nc2sc(C(=O)c3ccccc3)c(N)c2c2c1CCCC2,20.5% (active)
22,O=C(NCc1ccc2c(c1)OCO2)c1ccc(Cl)s1,17.6% (active)
23,COc1ccc(/C=C/C(=O)Nc2ccc3c(c2)OCCO3)cc1OC,34.3% (active)
24,CCN(CC)C(=O)CCC(=O)Nc1ccc(C(=O)OC)cc1,0.562% (inactive)

row,SMILES,max response
1,COc1ccccc1C(=O)N1CCNC(=O)C1CC(=O)Nc1ccc(Cl)cc1 (stereo unspecified),-1.23% (inactive)
2,CCOC(=O)c1cccc(NC(=O)C2CCN(c3ncnc4c3nc3n4CCCCC3)CC2)c1,-6.95% (inactive)
3,COC(=O)c1cc(C)sc1NC(=O)CC1Nc2ccccc2NC1=O (stereo unspecified),22.8% (active)
4,O=C(CCc1nc2ccccc2c(=O)[nH]1)OCC(=O)c1cccc(Cl)c1,-1.24% (inactive)
5,CC(C)=C(NC(=O)c1ccccc1)C(=O)N/N=C(\C)c1ccccc1O,1.01% (inactive)
6,COc1ccccc1/C=C/C(=O)NC1CC2CCC1C2 (stereo unspecified),14.3% (active)
7,CC(=O)Oc1ccc2c(c1)C(=O)c1ccccc1C2=O,8.81% (inactive)
8,Cc1ccc(O)c(NC(=O)COc2cc(C)ccc2C)c1,28.6% (active)
9,COc1cc(CO)ccc1OCC(=O)Nc1cccc2ccccc12,-2.19% (inactive)
10,CC(C)(C)c1cc(P(=O)(c2ccccc2)c2ccccc2)ccc1O,0.647% (inactive)
11,C=CCc1cc(C)ccc1OCCCn1ccnc1,-0.408% (inactive)
12,CC(=O)c1c(C)[nH]c(C(=O)NCc2ccc(C)cc2)c1C,15.3% (inactive)
13,CCOc1cccc(/C(O)=C2/C(=O)C(=O)N(CCOC)C2c2ccncc2)c1 (stereo unspecified),3.2% (inactive)
14,CC(C)(C)Nc1nc(-c2ccccn2)nc2ccccc12,-2.46% (inactive)
15,Cc1cccc(-c2nc3c(c(SCC(=O)N4CCOCC4)n2)CCCC3)c1,-3.15% (inactive)
16,COc1ccc([N+](=O)[O-])cc1NCC(=O)c1ccc(C)cc1,20.4% (inactive)
17,Cc1cc(C)c2c(-c3ccc(F)cc3)c(C#N)c(=O)n(C)c2n1,-4.22% (inactive)
18,CCOC(=O)c1sc(NC(=O)CSc2nc(O)c(Cc3ccccc3)c(=O)[nH]2)nc1C,39.7% (active)
19,COc1ccc2nc(Nc3nc(-c4cc5ccccc5oc4=O)cs3)sc2c1,13.6% (active)
20,CCOC(=O)C1(Cc2ccccc2C)CCCN(C(=O)c2ccc(COC)o2)C1 (stereo unspecified),35.6% (active)
21,CCOC(=O)c1c(NC(=O)C(C)Sc2c[nH]c3ccccc23)sc2c1CCC2 (stereo unspecified),-0.942% (inactive)
22,O=C(NCCCn1ccnc1)/C(=C\c1ccccc1F)NC(=O)c1ccccc1,-1.78% (inactive)
23,N/C(=N\OC(=O)c1cc(-c2ccccc2)nc2ccccc12)c1ccncc1,-3.22% (inactive)
24,O=S(=O)(NCc1ccco1)c1cnc(Cl)c(Cl)c1,-2.82% (inactive)
